# KLK7 zymogen act – proKLK7 (human) activation, primary screen. P49862. 0.9% of 370,000 active. activation, % at 7 µM. purified proKLK7, EDANS-DABCYL substrate fluorescence; 100% is mature enzyme control, 0% vehicle;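 active = activation above the mean of all tested compounds plus 3 SD, computed per campaign excluding outliers beyond control limits, cut at about 13% in these data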
# Target sequence (P49862 whole entry, looked up): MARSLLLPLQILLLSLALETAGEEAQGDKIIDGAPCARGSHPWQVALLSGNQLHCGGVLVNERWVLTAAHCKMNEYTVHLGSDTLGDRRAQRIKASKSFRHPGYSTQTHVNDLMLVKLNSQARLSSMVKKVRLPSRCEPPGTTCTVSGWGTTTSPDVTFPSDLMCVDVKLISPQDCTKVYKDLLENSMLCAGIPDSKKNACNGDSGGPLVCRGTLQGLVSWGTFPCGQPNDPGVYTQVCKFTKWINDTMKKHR
# SMARCA2 act – activators of SMARCA2 function | 1% of 370,000 active | MG213 cells, MMTV-luciferase reporter, dexamethasone, overnight | activation, % at 9.1 µM; in the data active = activation above about 7.8%
# bovine MsrA act – activators of bovine methionine sulfoxide reductase A | purified bovine MsrA, absorbance read-out | activation, % at 10.6 µM | 0.3% of 360,000 active; in the data active = activation above about 7.5%
# MsrA inhibitor – inhibits bovine methionine sulfoxide reductase A; 0.75% of 360,000 active; inhibition, % at 15.5 µM; purified bovine MsrA, absorbance read-out; in the data active = inhibition above about 4.5%
# KLK7 act conf – proKLK7 activation, confirmation | shares compounds with KLK7 zymogen act | purified proKLK7, EDANS-DABCYL substrate fluorescence; scaled: vehicle 0, mature enzyme 100 | activation, % at 7 µM | 68% of 3,200 active | AID 686949;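 active = activation, as change over the incubation, above the mean of all tested compounds plus 3 SD, cut at about 13% in these data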
# EDANS interfere – fluorescence interference counter-screen for KLK7 activators | 80% of 3,200 active | AID 686952 | activation, % at 7 µM | shares compounds with KLK7 zymogen act | EDANS-DABCYL substrate fluorescence interference, no enzyme, 4 h; solvent 0%, active enzyme control 100%;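 active = activation above the all-compound mean plus 3 SD, ignoring values outside control-based bounds, cut at about 4.8% in these data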;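 also: value is the 4 h activation minus the activation read at time zero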
# EDANS interf – EDANS fluorescence interference in dose response, no enzyme | shares compounds with KLK7 zymogen act | EDANS-DABCYL peptide fluorescence interference | EC50, µM | 20% of 250 active | AID 720493;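 active = compounds that raise the fluorescence signal in this interference counterscreen, with EC50 at or below 10 µM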;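 also: intact quenched peptide substrate alone read at 355 nm excitation and 520 nm emission; signal is fluorescence gain from T0 to T4 after four hours at room temperature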
# A number is an active result; – = inactive; · = no result given. A selection: hits, their analogues and other compounds. The true share with any hit is near 2.8%.
SMILES,KLK7 zymogen act,SMARCA2 act,bovine MsrA act,MsrA inhibitor,KLK7 act conf,EDANS interfere,others
O=C(C1CCN(S(=O)(=O)c2cccs2)CC1)N1CCCCC1,–,–,–,–,·,·,
CCOC(=O)N1CCc2[nH]c3ccc(C)cc3c2C1,17,–,–,–,23,23,
O=C1NC(=S)NC1=Cc1ccco1,–,–,–,–,·,·,
Nc1ccccc1SCc1ccccc1Cl,–,–,–,–,·,·,
Cc1cc(C)c2c(N)c(C(=O)Nc3ccccc3F)sc2n1,22.6,–,–,–,–,–,
Cc1cc(C)c(C2=NOC3c4ccccc4OCC23)c(C)c1 (stereo not given),–,–,·,–,·,·,
COc1ccc(-c2cc3nc[nH]c(=O)c3s2)cc1,41,–,–,–,–,15,
Cc1n[nH]c(C)c1S(=O)(=O)NCCc1ccccc1,–,–,·,·,·,·,
CCNC(=S)NNC(=O)c1ccccc1OC(F)F,–,–,–,–,·,·,
Cc1c(Cc2ccccc2)c(=O)oc2cc(O)ccc12,88.0,–,–,–,71.0,80.5,
CCC1(C)Cc2ccccc2-c2nc(NCCCO)[nH]c(=O)c21 (stereo not given),33.3,–,–,–,–,–,
CCCOc1nc2ccccc2cc1/C=C/C(=O)O,16.9,–,–,–,–,10.7,
CCC(c1nnnn1Cc1ccc(F)cc1)N(CCCO)Cc1cc2cc3c(cc2[nH]c1=O)OCO3 (stereo not given),26,–,–,–,–,–,
CC1=C(C#N)C(c2cccnc2)C2=C(CCCC2=O)N1 (stereo not given),17,–,–,–,51,64,
Cc1ccccc1C(=O)Nc1ccc(C(=O)N/N=C/c2ccc(F)cc2)cc1,–,–,–,–,·,·,
O=C(CN1C(=O)NC2(CCCCC2)C1=O)Oc1ccc2ccc(=O)oc2c1,127,–,–,–,62,65,
CC1(C)Oc2ccc3ccc(=O)oc3c2/C(=C/Nc2ccc(O)cc2)C1=O,–,–,–,–,·,·,
CCc1cc(=O)oc2c3c(cc(OCC(=O)NCc4cccnc4)c12)OC(C)(C)CC3,18,–,–,–,–,–,
CCCc1c(C(=O)N/N=C/C(C)=C/c2ccco2)nnn1-c1nonc1N,–,–,–,–,·,·,
Cc1ccc(S(=O)(=O)c2c(N)n(CCCN(C)C)c3nc4ccccc4nc23)cc1,35.7,–,–,–,–,–,
COc1ccc(-c2cc3nc(CCl)[nH]c(=O)c3s2)cc1,19,–,–,–,–,–,
Cc1ccc(C2=CC(c3ccc(C)cc3)n3ncnc3N2)cc1 (stereo not given),32.0,–,–,–,–,–,
O=C(CC[C@H]1O[C@@H](n2cnc3c(NC(=O)c4ccccc4)ncnc32)[C@H](O)[C@@H]1O)N[C@@H](CO)c1ccccc1,–,–,–,–,·,·,
Cc1ccccc1N1C(=O)c2cccc3c(N(C)CCO)ccc(c23)C1=O,13.3,–,–,–,–,10.2,
CC(C)N(C(=O)[C@H]1C[C@H](CC(=O)NC(C)(C)C)C(=O)N2CCc3c([nH]c4cc(-c5ccco5)ccc34)[C@]12C)C(C)C,20,–,–,–,–,20,
SMILES,KLK7 zymogen act,SMARCA2 act,bovine MsrA act,MsrA inhibitor,KLK7 act conf,EDANS interfere,others
CCCCC(=O)N(C)c1c(C)nc2ccc(C(=O)NCc3ccccc3OC)cn12,–,–,–,–,·,·,
Cc1ccc(-c2cc3onc(-c4ccccc4)c3c(=O)n2C)cc1,–,–,–,–,·,·,
COc1cc2cc(C(=O)N/N=C/c3ccccc3Cl)[nH]c2cc1OC,–,–,–,–,·,·,
Cc1ccc(S(=O)(=O)N2CCOCC2)cc1C(=O)NCC1CCCCC1,–,–,–,–,·,·,
Cc1ccc(N2CC(=O)N(NC(=O)c3sc4nc(C)cc(C)c4c3N)CC2=O)cc1,86.3,–,–,–,22.8,20.7,
NC(=O)c1sc2nc(N3CCOCC3)c3c(c2c1N)CCCC3,21,–,–,–,–,–,
CCCCc1c(-c2ccccc2OC)ncn1Cc1ccc(C(C)(C)C)cc1,–,–,·,–,·,·,
CCc1cc2c(=O)c(-c3nc4ccccc4n3C)c(C(C)C)oc2c(CN2CCN(C)CC2)c1O,–,–,–,–,·,·,

# Screening data: PubChem BioAssay, The Scripps Research Institute Molecular Screening Center
